In the library only some 7.3% were active in any assay of this set; here they are far more common.
KinaseGlo FLuc: counter-screen: inhibitors of Kinase-Glo firefly luciferase. Q27757. Kinase-Glo luciferase, ATP luminescence, 8 min. Potency, µM (top dose mostly 38.3 µM), inactives show at the highest dose activity change, negative = inhibition, hits mostly inhibitors. 200,000 compounds, 0.28% hits. AID 1379; also: % is scaled to controls: 0 for no effect and ±100 for the full control effect; nearly all actives have a fitted effect of over 60% in size
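Kinase-Glo luciferase light output from ATP and luciferin was measured with 10 uM ATP, within the enzyme's linear range. Buffer: 50 mM imidazole pH 7.2, 50 mM KCl, 7 mM MgCl2, 0.01% Tween 20, 0.05% BSA; luminescence read after 8 min at ambient temperature.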
SMN2 splice enh: enhancers of SMN2 splice variant expression; Potency, µM (highest dose often 46.1 µM), inactives show top-dose activity change, positive = activation, actives largely listed as activators; HEK293 SMN2-luciferase splicing reporter, luminescence, 30-36 h; 210,000 compounds, 2.8% hits; also: % of control where 0% means no effect; nearly all actives have a fitted effect of over 55% in size
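HEK293 cells carry an SMN2 […]–luciferase reporter in which exon 7 inclusion puts luciferase in frame. Cells were plated 10-12 h before compound addition, then incubated 30-36 h at 37C. ONE-Glo luminescence was read; sodium butyrate at 4.5 mM final served as control.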
FLuc counter: inhibits or activates purified firefly luciferase, miR-21 counter-screen. Potency, µM (series often up to 57.5 µM), inactives show at the top dose activity change, negative = inhibition, usual class: inhibitors. P08659. 360,000 compounds, 6.9% hits. purified FLuc, Km substrates, luminescence inhibition. AID 588342;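 also: plate controls were vehicle for no effect and reference inhibitor for full effect; nearly all actives have a fitted effect of over 55% in size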
Target sequence (P08659 whole entry, looked up): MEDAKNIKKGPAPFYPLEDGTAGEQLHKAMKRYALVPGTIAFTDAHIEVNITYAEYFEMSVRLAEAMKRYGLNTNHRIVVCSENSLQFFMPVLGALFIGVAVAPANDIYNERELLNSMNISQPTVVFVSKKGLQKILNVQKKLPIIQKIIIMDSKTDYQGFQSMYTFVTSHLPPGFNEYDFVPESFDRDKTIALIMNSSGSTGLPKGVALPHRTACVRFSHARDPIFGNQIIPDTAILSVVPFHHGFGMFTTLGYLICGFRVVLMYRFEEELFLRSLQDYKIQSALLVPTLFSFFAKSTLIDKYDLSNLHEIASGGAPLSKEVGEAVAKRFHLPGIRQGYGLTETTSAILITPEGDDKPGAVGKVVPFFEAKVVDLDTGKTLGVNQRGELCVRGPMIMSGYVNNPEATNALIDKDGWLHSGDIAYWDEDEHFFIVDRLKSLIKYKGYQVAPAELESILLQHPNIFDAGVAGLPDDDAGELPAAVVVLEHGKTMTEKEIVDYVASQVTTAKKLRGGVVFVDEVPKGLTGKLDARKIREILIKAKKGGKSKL
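Purified P. pyralis luciferase, 10 nM final, with Km-level 10 uM D-luciferin and 10 uM ATP in 50 mM Tris acetate pH 7.5, 10 mM Mg acetate, 0.01% Tween-20, 0.05% BSA; 6-point qHTS titration about 60 µM downward; luminescence read.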
Rab9 promoter act: activators of Rab9 promoter. Huh7 Rab9 promoter-luciferase reporter, luminescence, 24 h. 320,000 compounds, 2.8% hits. Potency, µM (highest dose often 9.22 µM), for the others: top-dose activation, negative = inhibition, most hits filed as activators; also: % of control where 0% means no effect; nearly all actives have a fitted effect of over 60% in size
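Huh7 reporter line, Rab9 promoter upstream of luciferase. Compound exposure 24 h at 37 °C in reduced-serum medium with 10% FBS. Read-out: luminescence.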
NPC1 prom act: activators of NPC1 promoter; Huh7 NPC1 promoter luciferase reporter, 24 h; Potency, µM (top dose mostly 9.22 µM), for the others: top-dose activation, hits mostly activators; 320,000 compounds, 2.4% hits; AID 485313; also: % of control where 0% means no effect; nearly all actives have a fitted effect of over 60% in size
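Stable NPC1-promoter luciferase Huh7 line; cpd (DMSO) 24 h, 37 °C, 5% CO2; Amplite luciferase reagent 10 min RT; luminescence readout. qHTS format.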
An asterisk follows results filed as active; [ ] = remark or other dose. Calls follow the shape of the dose curve; as a rule, active = well fitted curve in the direction sought with a large enough effect; inconclusive = small, poorly fitted or top-dose-only effect, or another doubt; inactive = no such curve, though single readings can be large; an effect the other way counts as inactive or inconclusive. Potency is read from the fitted curve at half-maximal effect.

Screening COc1ccccc1N1CCN(c2ncnc3onc(C)c23)CC1 returned FLuc counter 1%.
`CCCCCSc1nnc2c(n1)OC(c1ccc(C)s1)N(C(C)=O)c1ccccc1-2` (stereo unspecified) gave SMN2 splice enh inconclusive and FLuc counter 3%.
Screening C/C(=N\NC(=S)Nc1ccccc1C)c1ccc(O)cc1 returned KinaseGlo FLuc 0%, SMN2 splice enh -10%, FLuc counter 21µM*, Rab9 promoter act 9% and NPC1 prom act 1%.
`COC(=O)c1ccc(NN=Nc2ccc(C)cc2)cc1` gave KinaseGlo FLuc -3%, SMN2 splice enh 11µM*, FLuc counter 6.7µM*, Rab9 promoter act 1.1µM* and NPC1 prom act 0.79µM*.
For Cc1ccc(C)n1-c1cccc(NC(=O)c2ccccc2)c1 the results were KinaseGlo FLuc -2%, FLuc counter -26%, Rab9 promoter act 1% and NPC1 prom act 12%.
For CC(C)OC(=O)CC(=O)CSc1nc2c(cc1C#N)CCCCC2 the results were KinaseGlo FLuc 1%, SMN2 splice enh inconclusive, FLuc counter 7.6µM*, Rab9 promoter act inconclusive and NPC1 prom act 14%.
CS(=O)(=O)c1ccc(-c2csc(-c3cccnc3)n2)cc1 was read as FLuc counter inconclusive, Rab9 promoter act 11% and NPC1 prom act 4%.
Screening O=C(c1cc2nc(-c3ccco3)cc(C(F)(F)F)n2n1)N1CCCCCC1 returned KinaseGlo FLuc 2%, SMN2 splice enh -11%, FLuc counter 21µM*, Rab9 promoter act 7% and NPC1 prom act -2%.
Screening O=C(CC(=O)N/N=C\c1ccccc1[N+](=O)[O-])NCCc1ccccc1 returned FLuc counter 2%, Rab9 promoter act 0% and NPC1 prom act 3%.
For COc1ccc(OC)c(NC(=O)/C=C/c2ccccc2[N+](=O)[O-])c1 the results were KinaseGlo FLuc 3%, SMN2 splice enh 1%, FLuc counter inconclusive, Rab9 promoter act 1% and NPC1 prom act -2%.
Screening COc1ccc(/C=N/N2C(=N)SCC2=O)cc1 returned FLuc counter 3.4µM*, Rab9 promoter act 19% and NPC1 prom act inconclusive.
For COc1ccc(C(=O)Nc2ccccc2C(=O)NCc2cccnc2)cc1OC the results were FLuc counter 0%, Rab9 promoter act 3% and NPC1 prom act -4%.
CN(C)c1ccc(C(=O)/C=C/c2cccnc2)cc1 was read as FLuc counter 3µM*, Rab9 promoter act inconclusive and NPC1 prom act inconclusive.
Screening Cc1nc(-c2ccccc2)sc1CCNS(=O)(=O)c1ccccc1 returned FLuc counter -15%.
`O=C1Nc2ccccc2/C1=C\C(=O)c1ccccc1` gave FLuc counter inconclusive, Rab9 promoter act -1% and NPC1 prom act -5%.
COc1cc(NC2c3ccccc3C(=O)N2c2cc(C)ccn2)cc(OC)c1OC (stereo unspecified) was read as KinaseGlo FLuc -4%, SMN2 splice enh -3%, FLuc counter -3%, Rab9 promoter act 9% and NPC1 prom act 0%.
`Cc1c(C(=S)Nc2ccccc2)cnn1-c1ccccc1` gave KinaseGlo FLuc 6%, SMN2 splice enh 5%, FLuc counter 15µM*, Rab9 promoter act inconclusive and NPC1 prom act inconclusive.
Cc1cc(C)n(CC(C)NC(=O)CCc2nnc(CCc3ccccc3)o2)n1 (stereo unspecified) was read as KinaseGlo FLuc 3%, FLuc counter -2%, Rab9 promoter act 16% and NPC1 prom act 0%.
`Nn1c(SCc2ccc(F)cc2)nnc1-c1ccccn1` gave FLuc counter inconclusive, Rab9 promoter act 29% and NPC1 prom act 17%.
For O=C(Cn1cc(S(=O)(=O)c2ccccc2)c(=O)c2cc3c(cc21)OCO3)Nc1ccccc1 the results were SMN2 splice enh 6% and FLuc counter -4%.
CNc1nc(-c2ccc3c(c2)CCN3C(=O)c2ccccc2C)cs1 was read as KinaseGlo FLuc -8%, SMN2 splice enh 22µM*, FLuc counter 7.6µM*, Rab9 promoter act 2.2µM* and NPC1 prom act 4µM*.
For N/C(=N\OC(=O)c1ccccc1[N+](=O)[O-])c1ccccn1 the results were KinaseGlo FLuc -5%, SMN2 splice enh -5%, FLuc counter 2.1µM*, Rab9 promoter act 1.6µM* and NPC1 prom act 1.8µM*.
For O=C(c1cc(COc2ccc(F)cc2Cl)on1)N1CCCCCC1 the results were FLuc counter 6.7µM*, Rab9 promoter act 2µM* and NPC1 prom act 1.8µM*.

Screening data (PubChem BioAssay)
